Results: article PMC5540273 (PLoS ONE, 2017)

System: T1, ERK8
T1 construct: gene MAPK15
Details: concentration: 1 μM,replicates: in singlicate; n = 1
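Note: KINOMEscan kinase panel screen.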

Compound | %Inh [%]
COc1ccc(Nc2nccc(N3CCC(NC(=O)c4cccc(C#N)c4)C3)n2)cc1 (centres unmarked) [GSK1379730] | 30
C[C@@H](Oc1cc(-n2cnc3cc(-c4cnn(C)c4)ccc32)sc1C(N)=O)c1ccccc1Cl [GSK580432] | 64
O=C(Nc1n[nH]c2cc(-c3ccco3)ccc12)C1CC1 [SB-737447] | 72
COC(=O)Nc1nc2cc(Oc3ccc(NC(=O)Nc4cc(C(F)(F)F)ccc4Cl)cc3)ccc2[nH]1.Cl [GW697465] | 90.9
Cc1cccc2c(-c3ccncc3)c(-c3ccc(F)cc3)nn12.Cl [GW461487] | 0
O=c1[nH]cc(-c2ccc(O)cc2)c2sc(-c3ccncc3)cc12 [GSK1033723] | 0
COc1cccc(CNC(=O)NC2CCN(c3ccnc(Nc4cc(OC)c(OC)c(OC)c4)n3)C2)c1 (centres unmarked) [GSK1379765] | 0
COc1cccc(OC)c1C(=O)Nc1cccc(-c2nn3ccccc3c2-c2ccnc(Nc3cccc(F)c3)n2)c1 [GSK361065] | 3
CC(=O)Nc1nc2cnc(Nc3cc(NC(=O)c4cccc(CC(C)(C)C#N)c4)ccc3C)nc2s1 | 53
CC(C)S(=O)(=O)N1CCN(Cc2ccc3c(c2)nc(NC(=O)c2ccsc2)n3C[C@H](O)c2ccccc2)CC1 [GW635815] | 0
Cc1ccc(Nc2ccnc(Nc3ccc4c(c3)CS(=O)(=O)C4)n2)cc1O.Cl [GW579362] | 18
Cc1nnc(-c2ccc3occ(-c4ccc(S(C)=O)cc4)c3n2)o1 (centres unmarked) | 0
O=C(Nc1cccc(C(F)(F)F)c1)c1cccc(Oc2ccc3nccn3n2)c1 | 4
CCCC(=O)Nc1n[nH]c2ncccc12 [SB-601436] | 0
C[C@@H]1CNc2c(sc3ccc4nc(-c5ccc(O)cc5)ccc4c23)C(=O)N1 | 3
COC(=O)c1cccc(NC(=O)NC2CCN(c3ccnc(NCc4ccc(F)cc4)n3)CC2)c1 [GSK1379860] | 35
CC(=O)Nc1ccc(-c2cc3ncnc(SCC(=O)O)c3s2)cc1 | 27
NC(=O)c1ccc(-c2cc3ncnc(SCC(=O)O)c3s2)cc1 | 63
C[C@@H]1CCN(C(=O)N2CCCC2)C[C@@H]1N(C)c1ncnc2[nH]ccc12 | 34

Compound | %Inh [%]
CCn1c(-c2nonc2N)nc2cncc(Br)c21 [SB-738004] | 0
Cc1ccc(CC(=O)N2CCc3cc(-c4cn(C)c5ncnc(N)c45)ccc32)cc1 [GSK2634758] | 0
Nc1nccc(-c2ccc3c(N)n[nH]c3c2)n1 [GSK1034945] | 49
COc1cccc(C2=C(Nc3cccc(Cl)c3)C(=O)NC2=O)c1 [SB-341556] | 71
Cc1n[nH]c2cc(Nc3ccnc(Nc4cccc(CN5CCOCC5)c4)n3)ccc12 [GW682569] | 0
Cl.Cl.NC[C@H](CC1CCCCC1)NC(=O)c1ccc(-c2ccnc3[nH]ccc23)s1 [GSK1581428] | 78
COc1cc2c(Nc3ccc(NC(=O)c4ccccc4)cc3)ncnc2cc1OCCCN1CCOCC1 [GSK301329] | 0
C[C@@H](Oc1cc(-n2cnc3ccc(-c4ccncc4)cc32)sc1C(N)=O)c1ccccc1Cl [GSK483724] | 55
NC(=O)Nc1sc(-c2ccc(F)cc2)cc1C(N)=O [GW789449] | 10
CN(c1ccc2c(c1)nc(NCc1ccc(F)cc1)n2C)c1ccnc(Nc2ccc(CS(C)(=O)=O)cc2)n1.Cl [GW813244] | 29
c1ccc(Oc2ccc(Nc3ccnc4ccc(-c5ccccn5)cc34)cc2)cc1 [GW407034] | 31
CS(=O)c1ccc(-c2coc3ccc(-c4n[nH]c(=O)o4)cc23)cc1 (centres unmarked) | 44
CCN1CCN(CCCC(=O)Nc2n[nH]c3nc(-c4ccc(O)cc4)c(Br)cc23)CC1 [SB-731579] | 56
CC(=O)c1c(-c2ccncc2)[nH]c(-c2ccncc2)c1C [GW493036] | 96.5
CSc1nccc(-c2c(-c3ccc(F)cc3)ncn2CCCN2CCOCC2)n1.Cl [SB-217146] | 0
CN1CCN(CCNc2nc3cc(Oc4ccc(NC(=O)Nc5cc(C(F)(F)F)ccc5F)cc4)ccc3[nH]2)CC1.Cl.Cl [GW768504] | 69
C[C@@H](Oc1cc(-n2cnc3cc(-c4ccncc4)ccc32)sc1C(N)=O)c1ccccc1Cl [GSK479719] | 85
O=C(Nc1cccc(Oc2ccc3nccn3n2)c1)Nc1cccc(C(F)(F)F)c1 | 18

System: ERN1
Details: concentration: 1 μM,replicates: in singlicate; n = 1

Compound | %Inh [%]
COc1ccc(Nc2nccc(N3CCC(NC(=O)c4cccc(C#N)c4)C3)n2)cc1 (centres unmarked) [GSK1379730] | 0
C[C@@H](Oc1cc(-n2cnc3cc(-c4cnn(C)c4)ccc32)sc1C(N)=O)c1ccccc1Cl [GSK580432] | 3
O=C(Nc1n[nH]c2cc(-c3ccco3)ccc12)C1CC1 [SB-737447] | 9
COC(=O)Nc1nc2cc(Oc3ccc(NC(=O)Nc4cc(C(F)(F)F)ccc4Cl)cc3)ccc2[nH]1.Cl [GW697465] | 0
Cc1cccc2c(-c3ccncc3)c(-c3ccc(F)cc3)nn12.Cl [GW461487] | 7
O=c1[nH]cc(-c2ccc(O)cc2)c2sc(-c3ccncc3)cc12 [GSK1033723] | 0
COc1cccc(CNC(=O)NC2CCN(c3ccnc(Nc4cc(OC)c(OC)c(OC)c4)n3)C2)c1 (centres unmarked) [GSK1379765] | 3
COc1cccc(OC)c1C(=O)Nc1cccc(-c2nn3ccccc3c2-c2ccnc(Nc3cccc(F)c3)n2)c1 [GSK361065] | 10
CC(=O)Nc1nc2cnc(Nc3cc(NC(=O)c4cccc(CC(C)(C)C#N)c4)ccc3C)nc2s1 | 0
CC(C)S(=O)(=O)N1CCN(Cc2ccc3c(c2)nc(NC(=O)c2ccsc2)n3C[C@H](O)c2ccccc2)CC1 [GW635815] | 4
Cc1ccc(Nc2ccnc(Nc3ccc4c(c3)CS(=O)(=O)C4)n2)cc1O.Cl [GW579362] | 42
Cc1nnc(-c2ccc3occ(-c4ccc(S(C)=O)cc4)c3n2)o1 (centres unmarked) | 0
O=C(Nc1cccc(C(F)(F)F)c1)c1cccc(Oc2ccc3nccn3n2)c1 | 29
CCCC(=O)Nc1n[nH]c2ncccc12 [SB-601436] | 0
C[C@@H]1CNc2c(sc3ccc4nc(-c5ccc(O)cc5)ccc4c23)C(=O)N1 | 10
COC(=O)c1cccc(NC(=O)NC2CCN(c3ccnc(NCc4ccc(F)cc4)n3)CC2)c1 [GSK1379860] | 0
CC(=O)Nc1ccc(-c2cc3ncnc(SCC(=O)O)c3s2)cc1 | 10
NC(=O)c1ccc(-c2cc3ncnc(SCC(=O)O)c3s2)cc1 | 0
C[C@@H]1CCN(C(=O)N2CCCC2)C[C@@H]1N(C)c1ncnc2[nH]ccc12 | 3

Compound | %Inh [%]
CCn1c(-c2nonc2N)nc2cncc(Br)c21 [SB-738004] | 19
Cc1ccc(CC(=O)N2CCc3cc(-c4cn(C)c5ncnc(N)c45)ccc32)cc1 [GSK2634758] | 11
Nc1nccc(-c2ccc3c(N)n[nH]c3c2)n1 [GSK1034945] | 0
COc1cccc(C2=C(Nc3cccc(Cl)c3)C(=O)NC2=O)c1 [SB-341556] | 10
Cc1n[nH]c2cc(Nc3ccnc(Nc4cccc(CN5CCOCC5)c4)n3)ccc12 [GW682569] | 24
Cl.Cl.NC[C@H](CC1CCCCC1)NC(=O)c1ccc(-c2ccnc3[nH]ccc23)s1 [GSK1581428] | 6
COc1cc2c(Nc3ccc(NC(=O)c4ccccc4)cc3)ncnc2cc1OCCCN1CCOCC1 [GSK301329] | 46
C[C@@H](Oc1cc(-n2cnc3ccc(-c4ccncc4)cc32)sc1C(N)=O)c1ccccc1Cl [GSK483724] | 3
NC(=O)Nc1sc(-c2ccc(F)cc2)cc1C(N)=O [GW789449] | 27
CN(c1ccc2c(c1)nc(NCc1ccc(F)cc1)n2C)c1ccnc(Nc2ccc(CS(C)(=O)=O)cc2)n1.Cl [GW813244] | 28
c1ccc(Oc2ccc(Nc3ccnc4ccc(-c5ccccn5)cc34)cc2)cc1 [GW407034] | 0
CS(=O)c1ccc(-c2coc3ccc(-c4n[nH]c(=O)o4)cc23)cc1 (centres unmarked) | 0
CCN1CCN(CCCC(=O)Nc2n[nH]c3nc(-c4ccc(O)cc4)c(Br)cc23)CC1 [SB-731579] | 0
CC(=O)c1c(-c2ccncc2)[nH]c(-c2ccncc2)c1C [GW493036] | 0
CSc1nccc(-c2c(-c3ccc(F)cc3)ncn2CCCN2CCOCC2)n1.Cl [SB-217146] | 33
CN1CCN(CCNc2nc3cc(Oc4ccc(NC(=O)Nc5cc(C(F)(F)F)ccc5F)cc4)ccc3[nH]2)CC1.Cl.Cl [GW768504] | 0
C[C@@H](Oc1cc(-n2cnc3cc(-c4ccncc4)ccc32)sc1C(N)=O)c1ccccc1Cl [GSK479719] | 16
O=C(Nc1cccc(Oc2ccc3nccn3n2)c1)Nc1cccc(C(F)(F)F)c1 | 6
